According to publication PMC5540273 (PLoS ONE, 2017):

How the values were obtained:
Settings in all cases: concentration: 1 μM,replicates: in singlicate; n = 1
PRKD3 = test system: PRKD3
PRKG1 = test system: PRKG1
PRKG2 = test system: PRKG2
PRKR = test system: T1, PRKR
T1 construct: gene EIF2AK2

PRKX = test system: PRKX
PRP4 = test system: PRP4
PYK2 = test system: T2, PYK2
T2 construct: gene PTK2B

QSK = test system: QSK
RAF1 = test system: RAF1
RET = test system: RET
RIOK1 = test system: RIOK1
RIOK2 = test system: RIOK2
RIOK3 = test system: RIOK3
RIPK1 = test system: RIPK1
RIPK2 = test system: RIPK2
RIPK4 = test system: RIPK4
RIPK5 = test system: RIPK5
ROCK1 = test system: ROCK1
ROCK2 = test system: ROCK2
ROS1 = test system: ROS1
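Further: KINOMEscan kinase panel screen.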

SMILES | %Inh (PRKD3) [%] | %Inh (PRKG1) [%] | %Inh (PRKG2) [%] | %Inh (PRKR) [%] | %Inh (PRKX) [%] | %Inh (PRP4) [%] | %Inh (PYK2) [%] | %Inh (QSK) [%] | %Inh (RAF1) [%] | %Inh (RET) [%] | %Inh (RIOK1) [%] | %Inh (RIOK2) [%] | %Inh (RIOK3) [%] | %Inh (RIPK1) [%] | %Inh (RIPK2) [%] | %Inh (RIPK4) [%] | %Inh (RIPK5) [%] | %Inh (ROCK1) [%] | %Inh (ROCK2) [%] | %Inh (ROS1) [%]
CCN(CC)CCOc1ccc(Nc2ncc3cc(-c4c(Cl)cccc4Cl)c(=O)n(C)c3n2)cc1 [SB-601273] | 100 | 0 | 9 | 18 | 0 | 31 | 56 | 95.6 | 97 | 100 | 35 | 29 | 92.3 | 100 | 99.7 | 18 | 44 | 25 | 50 | 50
C[C@@H]1CCN(C(=O)CC#N)C[C@@H]1N(C)c1ncnc2[nH]ccc12 | 14 | 14 | 0 | 0 | 0 | 0 |  | 0 | 0 |  | 0 | 0 | 37 | 0 | 0 | 0 | 0 |  | 46 | 6
O=C(NCCNc1ccnc(NCc2ccc(F)cc2)n1)c1cc2ccccc2s1 [GSK1379944] | 100 | 22 | 0 | 0 | 19 | 18 | 14 | 7 | 11 | 79 | 28 | 0 | 17 | 0 | 73 | 5 | 0 | 0 | 0 | 7
Cl.Cl.NC[C@H](Cc1ccc(C(F)(F)F)cc1)NC(=O)c1cc(Br)c(-c2ccnc3[nH]ccc23)s1 [GSK1487252] | 81 | 98.1 | 98.7 | 0 | 96 | 22 | 13 | 14 | 10 | 74 | 35 | 0 | 12 | 0 | 0 | 19 | 0 | 98.2 | 99.5 | 44
Cl.Oc1cc(-c2nc(-c3ccccc3)[nH]c2-c2ccncc2)ccc1Cl [SB-386023] | 0 | 15 | 0 | 0 | 0 | 0 | 6 | 33 | 97.9 | 66 | 0 | 5 | 0 | 0 | 78 | 17 | 21 | 1 | 6 | 19
Cl.Cl.Nc1nc(-c2ccc3c(N)n[nH]c3c2)cc(N2CCCC(NC(=O)c3ccccc3)C2)n1 (stereo not shown) [GSK2286775] | 0 | 0 | 38 | 5 | 83 | 36 | 15 | 0 | 9 | 0 | 96.5 | 9 | 99.3 | 4 | 8 | 39 | 5 | 2 | 30 | 0
CNC(=O)c1ccccc1Sc1ccc2c(/C=C/c3ccccn3)n[nH]c2c1 | 0 | 0 | 0 | 0 | 9 | 0 | 20 | 0 | 3 |  | 2 | 0 | 0 | 12 | 22 | 0 | 11 | 5 | 17 | 45
O=C(NCCCN1CCOC1=O)c1cnc(NCc2cc(Cl)ccc2Cl)nc1NC1CCCC1 | 0 | 13 | 21 | 4 | 0 | 1 | 0 | 0 | 7 | 22 | 0 | 0 | 6 | 1 | 0 | 11 | 0 | 0 | 0 | 18
Cc1ccc2c(-c3ccncc3)c(-c3ccc(F)cc3)nn2c1.Cl [GW461484] | 50 | 30 | 18 | 0 | 0 | 0 | 0 | 1 | 19 | 14 | 0 | 0 | 19 | 0 | 55 | 0 | 0 | 14 | 5 | 0
Cc1cc2cn[nH]c2cc1-c1cccc2c(N)c(C(N)=O)nnc12 | 84 | 0 | 23 | 2 | 20 | 6 | 27 | 15 | 0 | 19 | 100 | 77 | 73 | 0 | 4 | 84 | 74 | 70 | 68 | 80
NC(=O)c1cc(-c2ccccc2)cc2c(C3CCNCC3)c[nH]c12 [GSK301362] | 29 | 5 | 0 | 0 | 36 | 2 | 37 | 13 | 3 | 7 | 79 | 20 | 64 | 0 | 7 | 19 | 0 | 40 | 19 | 23
CN(C)CC(O)COc1ccc(Nc2nccc(-c3cnn4nc(N5CCOCC5)ccc34)n2)cc1 (stereo not shown) [GW767488] | 93.6 | 0 | 50 | 59 | 8 | 2 | 29 | 43 | 6 | 17 | 96.6 | 98.2 | 98.2 | 46 | 0 | 55 | 65 | 93.8 | 97.9 | 48
CCN(CC)CCCCNc1ncc2cc(-c3c(Cl)cccc3Cl)c(NC(=O)NC(C)(C)C)nc2n1 | 25 | 2 | 7 | 0 | 0 | 0 | 4 | 39 | 87 | 96.5 | 0 | 6 | 0 | 17 | 54 | 0 | 26 | 0 | 9 | 43
